# Data published in the supplement of paper PMC6555819.
# Test system: VDR:RXRa (NR concentration 270 nM, RXRa partner concentration 90 nM)
# Assay: PBM binding z-score (relative to random genomic background probes); higher = stronger binding; sequences stand for … in GC…GCGATTGACAGCGTAGAATGAAGG
# Description: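 Protein-binding microarray (Agilent 4x180K custom design, double-stranded 60-nt probes: 5' GC cap, 34-nt variable region, 24-nt constant primer region; full probe sequence given). Purified or IVT nuclear receptor:RXRα heterodimers (3:1 NR:RXRα, mostly 270:90 nM) or homodimers were incubated for 1 h in PBS with 2% milk and no ligand, then detected with Alexa488 antibodies. Fluorescence from o1-orientation probes (~5 replicates averaged) was converted to z-scores against 500 random hg19 background probes. Variable regions are seed direct-repeat (DR0–DR5) sites, all their single-nucleotide variants and half-site ablations.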
row,Sequence,PBM binding z-score
1,CTACCAAGGAGAACAAGGTCGTTGATTACTATTC,1.56
2,TATACAGGGTCAAAAGCCAGAGTACGAATGTCGA,4.1
3,CGTCCAAAGTCAAGGTCAGTGAAAGAGACTCGAA,2.11
4,CGTCCAAGGTCTTAGGAGGTCAGTGAAGACAGAT,2.89
5,TCTTGTAGATCAGGCAGGTTAAGAAAGCCTGAGT,0.268
6,GCTAGTTGGTCAGTAAAACGTCACACACCGGTCG,-0.225
7,TCTATTAGTTGATTAGGGCACCCGAAACAGCGGA,0.698
8,ATCACTAGGTAAGACTCAGTTCAGTGAAGAACGC,0.53
9,TAGCCTAGGTCATCGGCCAGTATACCACGCGAAC,2.15
10,CCTACAGGGCCATCAGGTCATTGATATCAACGTT,2.48
11,CCTAGCAGGCCAGGGTCACTCATGCATTTCGCTT,2.14
12,TAATATAGGTAAAGGTGAAAGTCGAACGATATGA,1
13,AGAATCAGGTTACCAAAGATCAGGGAAACGCTTG,-0.0357
14,GGAACGAGGGCATTCCAGTTGATAGCATGGCGAT,2
15,TCTGCTAGGTCCACGATGGTCAGCTAATCTGCTA,-0.304
16,CAAACTAGGTCAAGAGGTCATAGTCCGCTTCCCG,5.59
17,ACTAGTTGGTCAGCTGAAGTCACACACAATTCGG,-0.103
18,TAGCCTAGGTCATTGGGCCAGGATAGTACGCATC,1.85
19,TTTCAAAGTTCAAAGGTAACGTAAGTATCCACAC,5.06
20,CGTCAAAGTTCGACTAAGGTAACGTAAAGCACGC,1.83

row,Sequence,PBM binding z-score
1,ACAGACATGTGATGAAGGTAACTCAGGCTATCAT,-0.214
2,TCGAGTAGGTTACCAATGGGGCATGCAGCTTTCT,-0.0716
3,ACTAATAGTTGACTTAGGGCAACCGATACGACGC,0.357
4,TTACCAAGGTGAAAGGTGGTTGATGCACGCCTTG,0.184
5,CTACCGAGGTGAACAAGGTCGTTGATTACTATTC,6.42
6,CGAAATAGGTCATCCAGGACAGTGAATACATTGA,5.63
7,GCTGCTAGGTCAACTGATGGTCAGCTTAAGCTCG,1.62
8,TGAATGAGGTTAAAGATCACGGAACGTGGCGTCG,2.22
9,ATCGAAAGGTCGTGATGTGAGTATACAGAAAGGC,2.98
10,GTACCAAGGTGTATAGGTCGTTGATGAGTAGGCG,0.168
11,CTCGAAAGGTCGGTGGAGGTGAGTATACGGATAA,1.79
12,ATCGAAAGGTCGTGGTGAGTATAGAGAAAGGGAA,3.85
13,TCATATAGGTAATACAGGTGAGAGTCGGCATCTA,0.85
14,CCTGCTAGGGCATGGTCAGCTAATCTACAGTATG,-0.579
15,CCTATTAGGTGACCATAAGGGCAACCGAAGCTCG,0.646
16,TCTTGTAGATCAGCCGGTTAAGAAAGCTGGCCAA,-0.00365
17,CCTCACGGGTCACGAGGTTATAGCACGACGAGCG,4.79
18,ATATGTATGTTAAGGGTCATTCAGGTTGGTTCGC,5.25
19,TCTCGGAGGACACGAATGGTCAGAGCTCGACATC,-0.0797
20,TCATATAGGTAAAGGTGAAGGTCGAACGATATGA,1.63
